# Of roughly 8,800 targets only a part is listed; those with a hit were picked by preference. About 0.5% of all pairs of compound and target were hits.
# Compound: C1=CC=C(C=C1)[C@H](COC2=CC3=C(C=C2)NC(=O)N3)NC(=O)C4=CC=CN(C4=O)CC5=CC(=C(C=C5)F)F
# Assay: log2 fold change, soluble protein after heating vs DMSO (PISA); higher = thermal stabilisation; K562 lysate, 10 uM; active = over 0.2 and 3.5 SD of the protein, either way, in both replicates (recomputed)
# Outline: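 Soluble protein was defined as the supernatant remaining after 21,000xg for 90 min, following pooling of heated aliquots and adjustment to 0.5% NP-40 at 4°C. Before that, crude K562 extract at 1 mg/mL protein in PBS pH 7.4 with 1 mM MgCl2 was treated with 10 μM compound for 30 min and heated for 3 min across 48°C-58°C. Quantification used TMTpro 16plex LC-MS/MS with channel sums equalised, and values are log-two fold changes in thermal stability relative to solvent controls from duplicates.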
# Chain of UniProt Q9NZC3 (Q9NZC3 whole entry, looked up): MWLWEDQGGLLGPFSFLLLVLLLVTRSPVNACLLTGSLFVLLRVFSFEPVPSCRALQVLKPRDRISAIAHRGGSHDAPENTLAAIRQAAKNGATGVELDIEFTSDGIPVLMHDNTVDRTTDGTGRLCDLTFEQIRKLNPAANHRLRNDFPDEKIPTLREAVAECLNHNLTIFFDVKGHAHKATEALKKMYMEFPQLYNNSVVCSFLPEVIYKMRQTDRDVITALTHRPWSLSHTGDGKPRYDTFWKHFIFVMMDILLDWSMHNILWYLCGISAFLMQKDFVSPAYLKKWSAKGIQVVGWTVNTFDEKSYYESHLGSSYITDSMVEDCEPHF
# Chain of UniProt Q8TEQ6 (Q8TEQ6 whole entry, looked up): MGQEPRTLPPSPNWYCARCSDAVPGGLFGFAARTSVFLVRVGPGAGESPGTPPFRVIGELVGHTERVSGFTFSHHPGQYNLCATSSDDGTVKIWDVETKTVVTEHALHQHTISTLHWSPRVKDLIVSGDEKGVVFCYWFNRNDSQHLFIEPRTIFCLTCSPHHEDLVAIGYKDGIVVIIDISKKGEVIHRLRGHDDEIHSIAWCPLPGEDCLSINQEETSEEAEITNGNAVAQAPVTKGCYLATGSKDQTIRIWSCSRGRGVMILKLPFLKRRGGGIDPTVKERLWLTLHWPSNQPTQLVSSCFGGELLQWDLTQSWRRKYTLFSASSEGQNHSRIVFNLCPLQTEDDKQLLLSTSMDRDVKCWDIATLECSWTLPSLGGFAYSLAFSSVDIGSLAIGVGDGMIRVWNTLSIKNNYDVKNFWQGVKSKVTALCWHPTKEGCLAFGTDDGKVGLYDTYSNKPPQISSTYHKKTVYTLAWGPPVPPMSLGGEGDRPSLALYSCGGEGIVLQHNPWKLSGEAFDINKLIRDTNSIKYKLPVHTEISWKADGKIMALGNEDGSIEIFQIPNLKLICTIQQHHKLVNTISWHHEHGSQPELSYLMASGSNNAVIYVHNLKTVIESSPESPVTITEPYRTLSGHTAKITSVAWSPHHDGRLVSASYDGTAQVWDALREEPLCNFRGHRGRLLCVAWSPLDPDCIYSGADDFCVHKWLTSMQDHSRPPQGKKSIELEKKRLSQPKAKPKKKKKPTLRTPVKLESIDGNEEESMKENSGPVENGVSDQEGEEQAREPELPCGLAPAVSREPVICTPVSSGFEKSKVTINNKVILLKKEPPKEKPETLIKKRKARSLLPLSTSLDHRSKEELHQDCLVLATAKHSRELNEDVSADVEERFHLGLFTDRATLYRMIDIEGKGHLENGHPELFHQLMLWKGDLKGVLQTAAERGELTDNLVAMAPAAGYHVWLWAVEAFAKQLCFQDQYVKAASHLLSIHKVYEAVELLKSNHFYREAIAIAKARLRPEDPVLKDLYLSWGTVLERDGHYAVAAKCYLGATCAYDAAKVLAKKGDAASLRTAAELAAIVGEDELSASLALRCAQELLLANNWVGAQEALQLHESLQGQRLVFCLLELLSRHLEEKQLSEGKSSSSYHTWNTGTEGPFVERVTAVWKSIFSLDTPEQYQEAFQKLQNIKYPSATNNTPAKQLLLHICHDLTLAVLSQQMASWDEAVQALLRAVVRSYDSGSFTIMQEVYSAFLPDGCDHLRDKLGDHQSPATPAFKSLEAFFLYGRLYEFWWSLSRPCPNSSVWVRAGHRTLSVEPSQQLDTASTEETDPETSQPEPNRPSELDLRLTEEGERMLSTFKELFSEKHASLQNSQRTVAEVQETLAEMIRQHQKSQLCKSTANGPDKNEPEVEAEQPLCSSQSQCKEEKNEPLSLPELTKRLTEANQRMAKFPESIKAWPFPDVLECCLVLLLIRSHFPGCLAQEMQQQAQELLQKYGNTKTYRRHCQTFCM
# Chain of UniProt Q9NPA0 (Q9NPA0 whole entry, looked up): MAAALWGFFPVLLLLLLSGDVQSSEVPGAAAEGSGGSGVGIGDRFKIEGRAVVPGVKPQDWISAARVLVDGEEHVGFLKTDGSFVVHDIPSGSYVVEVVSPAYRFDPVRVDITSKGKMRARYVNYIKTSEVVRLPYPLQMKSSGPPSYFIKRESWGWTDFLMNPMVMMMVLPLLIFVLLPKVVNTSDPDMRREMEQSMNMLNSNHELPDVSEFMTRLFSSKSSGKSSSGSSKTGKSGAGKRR
# Chain of UniProt O95718 (O95718 whole entry, looked up): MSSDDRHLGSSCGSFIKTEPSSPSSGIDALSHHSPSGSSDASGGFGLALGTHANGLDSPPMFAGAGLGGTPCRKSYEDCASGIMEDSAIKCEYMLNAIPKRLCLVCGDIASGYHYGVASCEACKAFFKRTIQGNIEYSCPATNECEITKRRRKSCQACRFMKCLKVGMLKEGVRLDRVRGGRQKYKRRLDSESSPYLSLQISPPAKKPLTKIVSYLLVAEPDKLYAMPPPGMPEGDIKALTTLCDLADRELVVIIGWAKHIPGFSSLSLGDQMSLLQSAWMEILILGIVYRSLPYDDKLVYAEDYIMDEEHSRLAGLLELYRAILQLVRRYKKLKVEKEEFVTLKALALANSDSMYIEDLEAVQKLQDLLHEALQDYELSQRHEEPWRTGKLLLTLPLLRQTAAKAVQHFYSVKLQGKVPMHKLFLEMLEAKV
# Chain of UniProt Q8NFF5 (Q8NFF5 whole entry, looked up): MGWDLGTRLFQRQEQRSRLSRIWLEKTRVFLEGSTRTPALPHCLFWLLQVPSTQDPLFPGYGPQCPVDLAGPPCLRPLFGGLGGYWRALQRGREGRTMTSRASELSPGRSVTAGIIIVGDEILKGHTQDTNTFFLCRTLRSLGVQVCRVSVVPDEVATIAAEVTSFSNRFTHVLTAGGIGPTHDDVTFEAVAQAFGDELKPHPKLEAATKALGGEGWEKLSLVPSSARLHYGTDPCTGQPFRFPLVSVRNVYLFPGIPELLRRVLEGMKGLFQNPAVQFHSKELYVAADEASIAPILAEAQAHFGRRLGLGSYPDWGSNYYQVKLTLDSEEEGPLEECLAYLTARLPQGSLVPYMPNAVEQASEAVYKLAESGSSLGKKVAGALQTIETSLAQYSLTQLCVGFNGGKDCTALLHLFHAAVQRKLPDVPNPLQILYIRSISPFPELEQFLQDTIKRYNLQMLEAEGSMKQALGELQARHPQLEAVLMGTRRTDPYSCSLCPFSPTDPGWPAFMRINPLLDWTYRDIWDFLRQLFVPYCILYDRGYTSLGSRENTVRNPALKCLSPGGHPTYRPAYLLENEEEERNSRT
# Chain of UniProt P58012 (P58012 whole entry, looked up): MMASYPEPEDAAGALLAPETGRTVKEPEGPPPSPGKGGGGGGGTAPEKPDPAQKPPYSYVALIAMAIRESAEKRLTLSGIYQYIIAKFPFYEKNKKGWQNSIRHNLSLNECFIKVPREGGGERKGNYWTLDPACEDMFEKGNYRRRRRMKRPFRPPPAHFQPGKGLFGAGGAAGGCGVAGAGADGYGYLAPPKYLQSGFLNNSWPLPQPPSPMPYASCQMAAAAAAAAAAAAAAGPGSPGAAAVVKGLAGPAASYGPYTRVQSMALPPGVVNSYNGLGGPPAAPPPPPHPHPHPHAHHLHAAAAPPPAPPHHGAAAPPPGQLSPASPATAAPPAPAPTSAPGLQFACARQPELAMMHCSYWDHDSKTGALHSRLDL
# Chain of UniProt P0C2W1 (P0C2W1 whole entry, looked up): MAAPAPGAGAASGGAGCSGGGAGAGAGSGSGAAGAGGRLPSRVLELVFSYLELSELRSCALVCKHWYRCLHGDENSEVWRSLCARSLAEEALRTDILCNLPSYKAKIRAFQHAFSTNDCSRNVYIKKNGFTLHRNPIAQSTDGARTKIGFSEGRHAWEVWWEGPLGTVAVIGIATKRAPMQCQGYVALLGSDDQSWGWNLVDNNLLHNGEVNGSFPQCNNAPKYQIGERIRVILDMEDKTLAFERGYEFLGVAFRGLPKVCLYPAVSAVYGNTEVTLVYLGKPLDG
# Chain of UniProt Q9HCG7 (Q9HCG7 whole entry, looked up): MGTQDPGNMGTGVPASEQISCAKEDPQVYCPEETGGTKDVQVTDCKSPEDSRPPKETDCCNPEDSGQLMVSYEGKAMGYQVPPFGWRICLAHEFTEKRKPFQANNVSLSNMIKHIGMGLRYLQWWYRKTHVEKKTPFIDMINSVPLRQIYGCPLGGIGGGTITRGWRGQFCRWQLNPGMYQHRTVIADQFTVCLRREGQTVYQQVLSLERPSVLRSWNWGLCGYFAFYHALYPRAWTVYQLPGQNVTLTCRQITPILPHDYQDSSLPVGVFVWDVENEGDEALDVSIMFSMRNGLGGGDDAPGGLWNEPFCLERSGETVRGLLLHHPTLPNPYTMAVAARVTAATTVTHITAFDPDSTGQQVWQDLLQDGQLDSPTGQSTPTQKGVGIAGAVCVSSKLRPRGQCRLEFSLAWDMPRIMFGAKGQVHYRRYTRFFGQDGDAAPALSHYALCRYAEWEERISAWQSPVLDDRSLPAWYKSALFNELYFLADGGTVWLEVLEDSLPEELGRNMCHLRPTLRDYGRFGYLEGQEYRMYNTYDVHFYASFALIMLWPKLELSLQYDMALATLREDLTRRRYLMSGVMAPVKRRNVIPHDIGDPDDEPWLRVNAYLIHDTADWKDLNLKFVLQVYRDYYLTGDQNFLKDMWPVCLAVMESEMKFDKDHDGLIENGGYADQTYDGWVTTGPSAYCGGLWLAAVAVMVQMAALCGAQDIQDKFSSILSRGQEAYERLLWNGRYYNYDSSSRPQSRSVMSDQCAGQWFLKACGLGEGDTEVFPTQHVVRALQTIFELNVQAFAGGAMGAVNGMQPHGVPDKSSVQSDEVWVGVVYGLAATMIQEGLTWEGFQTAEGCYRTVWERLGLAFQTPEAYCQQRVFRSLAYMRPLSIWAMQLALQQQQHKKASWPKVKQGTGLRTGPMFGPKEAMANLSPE
# Chain of UniProt Q9UKR5 (Q9UKR5 whole entry, looked up): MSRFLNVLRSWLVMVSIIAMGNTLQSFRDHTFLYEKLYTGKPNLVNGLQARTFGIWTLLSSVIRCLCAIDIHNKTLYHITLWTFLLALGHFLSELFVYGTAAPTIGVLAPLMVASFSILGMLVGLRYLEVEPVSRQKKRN
row,Target,log2 fold change
1,ERG28 (UniProt Q9UKR5),0.001 (inactive)
2,GAA (UniProt P10253),-0.001 (inactive)
3,EPS8L2 (UniProt Q9H6S3),0.124 (inactive)
4,FECH isoform 2 (UniProt P22830),0.06 (inactive)
5,FOXL2 (UniProt P58012),0.135 (inactive)
6,FIG4 (UniProt Q92562),-0.107 (inactive)
7,FXR1 (UniProt P51114),-0.028 (inactive)
8,DST isoform 3 (UniProt Q03001),-0.039 (inactive)
9,FAT2 (UniProt Q9NYQ8),-0.009 (inactive)
10,FOXJ2 (UniProt Q9P0K8),0.022 (inactive)
11,EMC7 (UniProt Q9NPA0),0.01 (inactive)
12,FBXO45 (UniProt P0C2W1),-0.079 (inactive)
13,GEMIN5 (UniProt Q8TEQ6),-0.015 (inactive)
14,GAPVD1 isoform 6 (UniProt Q14C86),-0.013 (inactive)
15,GDE1 (UniProt Q9NZC3),-0.085 (inactive)
16,GBA2 (UniProt Q9HCG7),0.046 (inactive)
17,DYRK1A isoform 2 (UniProt Q13627),-0.001 (inactive)
18,EPN2 (UniProt I3L356),0.12 (inactive)
19,GART (UniProt C9JZG2),-0.131 (inactive)
20,FLAD1 (UniProt Q8NFF5),0.006 (inactive)
21,EHHADH (UniProt Q08426),0.035 (inactive)
22,ESRRB isoform 1 (UniProt O95718),-0.147 (inactive)

# From the supplement of paper PMC10849652
